From ChEMBL document CHEMBL4513216, “Probing the Open Global Health Chemical Diversity Library for Multistage-Active Starting Points for Next-Generation Antimalarials” (ACS Infect Dis, 2020)
Hit rate of the full screen: of about 69,000 compounds, about 8,600 (12%) showed an effect of 50% or more. This excerpt belongs to a sample that is enriched for strong results.

Test system: Plasmodium berghei
Test: Screen against P. berghei liver stage (PbLuc), transformed with Luciferase, at 10uM
Type: functional, HepG2
Settings: tested at 10 uM

SMILES | INHIBITION [%]
CN(Cc1csc(-c2ccccc2)n1)C(=O)CCn1ccccc1=O | 66.9
Cc1cc(C)n(C2CN(CC(=O)N(C)Cc3ccco3)C2)n1 | 39.7
Cc1nn(C)c(Cl)c1C(=O)NCc1cccnc1N1CCOCC1 | -13
COc1coc(CN2CCCC(CCc3ccc(F)cc3)C2)cc1=O (centres undefined) | 73.5
Cc1ccc(NC(=O)CCc2cnn(C)c2)cc1F | 22.3
C[C@@H]1CC[C@@H](C)N1C(=O)c1cc(COc2ccccc2)[nH]n1 | 36.7
CCc1cccc2c(CC(=O)N(C)CCN(C)C)c(C)[nH]c12 | 47.9
CCc1ccc(NC(=O)C2CCN(C(=O)COC)CC2)cc1 | 39.3
CCS(=O)(=O)N1CCCC2(COCCN(c3nncs3)C2)C1 (centres undefined) | 28.2
CS(=O)(=O)Cc1nc(CN2CCCc3sccc3C2)cs1 | 36.2
Cc1cc(N2CCC(Cc3cnccn3)C2)ncn1 (centres undefined) | 2.55
CCN1CCCc2cc(-c3cncn3C(C)CN3CCOCC3)ccc21 (centres undefined) | 27.6
CCCc1n[nH]c(C2CN(C(=O)CCCn3ccnc3)CCO2)n1 (centres undefined) | -18.9
CC(NCc1ccncc1)c1cc2c(cc1Br)OCCO2 (centres undefined) | 53.9
Cc1nc2c(NCC(C)N(C)c3ccccc3)ncnc2o1 (centres undefined) | 67.7
CC(=O)NC(C)C(=O)Nc1ccc(OCc2cccc(F)c2)cc1C (centres undefined) | 26.5
Cc1cc(CCC(=O)NCc2nccn2C)ccc1Br | 46.1
CCSc1ccc(C(C)NC(=O)CCS(C)(=O)=O)cc1 (centres undefined) | 2.91
CCC(CNS(=O)(=O)c1cccc(C(=O)OC)c1)N1CCCC1 (centres undefined) | -39.2
Cc1ccc(NC(=O)CN2CCOCC2)c(F)c1 | 28
Cc1noc(-c2ccc(N3CCC[C@H]3CO)nc2)n1 | 17.6
CC(C)(C)CC1CCCN1Cc1nc(-c2ccco2)no1 (centres undefined) | 76.2
CC(=O)c1ccc(N2CCC3(CCC(=O)N(C4CC4)C3)CC2)nc1 | -25.7
Cc1nnnn1-c1cc(NCc2cc(C#N)ccc2F)ccc1F | 32.3
Cc1noc(C)c1CN1C[C@@H]2COC[C@@H](CC(=O)N3CCCCO3)[C@@H]2C1 | 41.6
CCn1ccc(-c2nnc(SCC(=O)Nc3ccc(C)cc3)n2CC)n1 | 7.38
CSCc1nc(CNC(=O)c2cnn(C(C)C)c2)cs1 | 55

SMILES | INHIBITION [%]
c1ccc(CCN2CCCC2c2cncc(Nc3nncs3)n2)cc1 (centres undefined) | 11.8
CCN(CC1CCCO1)S(=O)(=O)N1CCCCCC1 (centres undefined) | -9.21
CCC(=O)N1CCC(n2cc(C(C)(C)O)nn2)CC1 | 42.1
CCc1cnc(C)nc1N(C)CCCc1cnn(C)c1 | 8.31
CC(C)c1[nH]c2ncccc2c1CN1CCOCC1 | -21.6
CCN1CCC(CC(=O)N(C)CC(=O)c2ccc(O)cc2)CC1 | 55
O=c1c(-c2ccnc(N3CCCC[C@@H]3CO)n2)cnc2sccn12 | 35.2
CCOc1ccc(C(=O)CCC(=O)N(C)Cc2nc(C)c[nH]2)cc1C | 63.4
CN(C)Cc1cncc2c1CCN(Cc1cnn(C)c1)C2 | 59.8
CC(=O)N1CCC(C)(c2cc[nH]n2)CC1 | 35
CNC(=O)CCCNCc1c(C)nn(C)c1N(C)C | 14.7
Cc1nccn1-c1ccc(NS(=O)(=O)c2cnn(C)c2)cn1 | 4.95
Cc1ccc(-c2ccnc(N(C)CC3CCCO3)n2)c(C)n1 (centres undefined) | 47.4
Cc1cccc(C2CCCCCN2C(=O)c2cn(CC(N)=O)nn2)c1 (centres undefined) | -15.245
Cc1nc(C)n(CC2CCCCN2CCc2ccncc2)n1 (centres undefined) | 4
O=C(c1cccs1)N1CCC2(CC1)CN(c1ccsc1)C(=O)CO2 | 22.9
CC(c1cccc(-c2ncccc2F)c1)N(C)C (centres undefined) | -17.4
CN1CCC2(CCN(C(=O)c3cccnc3)C2)C1 (centres undefined) | 12.2
CC=C(C)C(=O)NS(=O)(=O)c1ccc(C(F)(F)F)cn1 | 13.8
Cc1ccccc1CC(=O)N(C)C1CCN(c2ccccn2)CC1 | 42.9
CCCn1nnnc1COc1cc(OC)ccc1C(=O)OC | 18.4
CN(c1nccc(-c2cnc3sc(Cl)cn3c2=O)n1)C1CCCCC1 | 38.2
Fc1cnc(N2C[C@@H]3C[C@@H](c4nc(C5CC5)cs4)O[C@@H]3C2)nc1 | 62.3
O=C(Nc1ccccn1)C1CC(=O)N(Cc2ccccn2)C1 (centres undefined) | -87.6
COCC(=O)N1CCCC1c1cccc(Cc2ccccc2F)n1 (centres undefined) | 24.4
c1cc(CN2CCC3(CC2)COC(COCC2CC2)C3)co1 (centres undefined) | -17.1
Cc1cc(C)n(Cc2ccc(-c3noc(C(=O)NC[C@@H](C)O)n3)cc2)n1 | -4.28
